An excerpt weighted towards active compounds, which were near 3.2% of everything screened.
SKN-1 inh = C. elegans SKN-1 inhibition; actives 0.49% (n = 360,000); inhibition, % at 21.8 µM; C. elegans VP596 Pgst-4::GFP/RFP ratio, acrylamide-induced, 24 h;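 active = interference check ratio from 0.5 to 1.5 plus GFP to RFP signal ratio inhibition reaching or exceeding a fixed threshold, cut at about 30% in these data, passing the limit was not always enough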
NRP1-CendR mod = NRP-1/CendR interaction modulation; inhibition, % at 25 µM; O14786; AID 602438; FAM-RPARPAR peptide binding to NRP-1, fluorescence polarization; actives 0.85% (n = 360,000);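 active = inhibition or corrected inhibition above about 18%, plus a signal ratio from 0.5 to 1.5, limit read from the data, passing the limit was not always enough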
Target sequence (O14786 whole entry, looked up): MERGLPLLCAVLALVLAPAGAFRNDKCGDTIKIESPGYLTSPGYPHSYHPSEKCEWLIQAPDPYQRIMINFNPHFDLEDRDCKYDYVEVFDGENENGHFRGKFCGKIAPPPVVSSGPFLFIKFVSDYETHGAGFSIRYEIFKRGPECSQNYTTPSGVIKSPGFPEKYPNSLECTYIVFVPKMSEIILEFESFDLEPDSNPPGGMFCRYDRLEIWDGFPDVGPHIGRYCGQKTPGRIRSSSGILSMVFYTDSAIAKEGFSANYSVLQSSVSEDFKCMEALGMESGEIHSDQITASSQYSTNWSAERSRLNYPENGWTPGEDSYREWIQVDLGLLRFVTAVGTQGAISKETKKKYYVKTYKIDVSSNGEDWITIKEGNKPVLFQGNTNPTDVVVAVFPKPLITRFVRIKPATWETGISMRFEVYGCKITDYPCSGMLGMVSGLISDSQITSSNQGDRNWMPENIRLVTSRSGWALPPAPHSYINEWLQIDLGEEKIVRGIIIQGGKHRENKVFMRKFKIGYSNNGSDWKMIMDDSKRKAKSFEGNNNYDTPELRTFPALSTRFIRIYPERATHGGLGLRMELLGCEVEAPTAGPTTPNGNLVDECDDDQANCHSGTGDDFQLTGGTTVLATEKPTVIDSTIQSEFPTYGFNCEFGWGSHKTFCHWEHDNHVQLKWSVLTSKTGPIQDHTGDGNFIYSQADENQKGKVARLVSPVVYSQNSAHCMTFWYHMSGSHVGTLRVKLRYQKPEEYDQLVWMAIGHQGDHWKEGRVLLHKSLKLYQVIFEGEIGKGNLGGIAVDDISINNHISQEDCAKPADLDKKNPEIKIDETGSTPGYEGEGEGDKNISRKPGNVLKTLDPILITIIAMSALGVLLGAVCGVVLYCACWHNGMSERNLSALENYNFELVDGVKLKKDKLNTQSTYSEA
MEKK2mut PB1 HTS = signal of MEK5 binding to mutant human MEKK2 PB1 domain | actives 0.35% (n = 290,000) | percent response, % at 10 µM | bead flow cytometry, Alexa488-MEK5 binding to MEKK2 mutant; in the data active = percent response above about 24%, passing the limit was not always enough
MEKK2wt PB1 HTS = raises or lowers MEK5 binding to wildtype human MEKK2 PB1 domain | Q9Y2U5 | bead flow cytometry, Alexa488-MEK5 binding to MEKK2 WT; actives lie on both sides | binding response (% of control), % at 10 µM | actives 1.1% (n = 290,000); in the data active = binding response below about 67% or above about 130%
MEKK3 PB1 HTS = MEKK3-MEK5 PB1 interaction, increase or decrease | bead-based flow cytometry, Alexa488-MEK5 binding to MEKK3; actives lie on both sides; 0 = blocked by unlabeled MEK5, 100 = vehicle | binding response (% of control), % at 10 µM | AID 1529 | actives 1.4% (n = 290,000) | Q99759;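 active = binding response more than 3 SD above or below the average of its plate-row segment, actives on both sides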;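 note: Alexa488 bead fluorescence after subtracting the streptavidin-only scavenger bead signal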
MEKK2wt confirm = raises or lowers MEK5 binding to wildtype human MEKK2, retest; shares compounds with MEKK3 PB1 HTS; bead flow cytometry, Alexa488-MEK5 binding to MEKK2 WT; actives lie on both sides; binding response (% of control), % at 10 µM; actives 2.4% (n = 5,900); AID 1892; in the data active = binding response below about 16% or above about 210%; inactive = in between
MEKK2mut-MEK5 = signal of MEK5 binding to mutant human MEKK2, retest; shares compounds with MEKK3 PB1 HTS; bead flow cytometry, Alexa488-MEK5 binding to MEKK2 mutant; percent response, % at 10 µM; actives 2% (n = 5,900); in the data active = percent response mostly above about 71%, no sharp cut-off; inactive = mostly below about 38%;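 note: higher means compound restores mutant binding toward wildtype level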
MEKK3-MEK5 inh = MEKK3-MEK5 PB1 inhibition, single concentration confirmation | shares compounds with MEKK3 PB1 HTS | bead flow cytometry, Alexa488-MEK5 binding to MEKK3; hits give low values | binding response (% of control), % at 10 µM | actives 1.8% (n = 5,900) | AID 1894;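 active = binding response below 72% of control, or above a set upper limit, though filed actives all read lower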;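 note: 100% = DMSO only wells and 0% = binding blocked by excess unlabeled MEK5; lower values mean stronger disruption of MEK5 binding to MEKK3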
Numbers without * were called inactive; . = not tested or not shown; [ ] = another dose, or the depositor's remark.

SMILES | SKN-1 inh | NRP1-CendR mod | MEKK2mut PB1 HTS | MEKK2wt PB1 HTS | MEKK3 PB1 HTS | MEKK2wt confirm | MEKK2mut-MEK5 | MEKK3-MEK5 inh
CC1(C(=O)NS(=O)(=O)C2CC2)CCCN(C(=O)c2cccs2)C1 (stereo not drawn) | 17.7 | -7.4 | . | . | . | . | . | .
COc1ccccc1C(=O)Nc1ccc(S(=O)(=O)N2CCOCC2)cc1 | 10.0 | 9.3 | 24.0* | 103.0 | 107.0 | 97.0 | 1.0 | 105.0
CCOC(=O)c1c(-c2ccc(-c3ccccc3)cc2)csc1NC(=O)CNCCN(C)C | 52.0* | 9.3 | 69.0* | 286.0* | 117.0 | 238.0* | 141.0* | 115.0
CS(=O)(=O)Nc1ccc(C2=NN(S(C)(=O)=O)C(c3ccc4c(c3)OCO4)C2)cc1 (stereo not drawn) | 68.6 | -306.3 | . | . | 6.0*[inhibitor] | 70.0 | -7.0 | 72.0
COc1ccccc1CNC(=O)CSc1ccc(C)cc1 | 1.8 | -2.5 | 2.0 | 112.0 | 145.0* | 103.0 | 2.0 | 102.0
COc1ccccc1Nc1cc(C)nc2c(C)cccc12 | 7.2 | 3.4 | . | . | . | . | . | .
CN(C)C(=O)N1CCC(C(=O)NCc2ccccc2)CC1 | 7.7 | 7.7 | -20.0 | -2.0*[inhibitor] | 1.0*[inhibitor] | 96.0 | -5.0 | 98.0
CSC(=NC#N)N1CCN(C(=NC#N)SC)CC1 | 0.5 | 11.8 | -60.0 | 1.0*[inhibitor] | 2.0*[inhibitor] | 98.0 | -6.0 | 99.0
CC(C)n1c(=O)c2ccccc2n1Cc1cn(Cc2ccccc2)nn1 | -15.2 | 8.7 | . | . | . | . | . | .
CCN(CC(=O)Nc1ccccc1C(F)(F)F)C(=O)Cc1cccs1 | 19.8 | -4.2 | . | . | . | . | . | .
Cc1ccc(C(=O)COC(=O)CN2C(=O)C3C4CC(C(Br)C4Br)C3C2=O)cc1 (stereo not drawn) | 7.1 | -5.8 | -5.0 | 92.0 | 99.0 | . | . | .
Clc1nc2ccccc2cc1-c1nnn(-c2ccccc2Br)n1 | 26.5 | 4.0 | -1.0 | 97.0 | 98.0 | . | . | .
CC(C)(C)S(=O)(=O)N1C[C@@H]2C(=CC[C@H]3C(=O)N(c4ccccc4)C(=O)[C@@H]23)[C@@H]1CCO | 16.5 | -15.4 | . | . | . | . | . | .
O=[N+]([O-])c1ccc(N2CCNCC2)cc1Sc1nc2ccccc2[nH]1 | 9.3 | -18.9 | 19.0 | 144.0* | 104.0 | 107.0 | -1.0 | 102.0
CCc1nnc(SCC(=O)N2CCCc3ccccc32)nc1CC | -12.4 | -7.8 | -1.0 | 98.0 | 104.0 | . | . | .
COC(=O)N/N=C/c1ccc([N+](=O)[O-])s1 | -0.2 | 1.4 | -4.0 | 96.0 | 94.0 | . | . | .
Cn1c(=O)c2cc(NC(=O)NCCc3ccccc3)ccc2n1Cc1ccc(F)cc1 | 7.4 | -2.0 | . | . | . | . | . | .
CCCn1c(C)cc(C(=O)CSc2nc3nc(C)cc(C)n3n2)c1C | 7.5 | 32.6* | 1.0 | 104.0 | 135.0* | 105.0 | 4.0 | 99.0
O=C(CCOc1ccccc1)Nc1ccccc1[N+](=O)[O-] | 12.6 | 3.3 | -7.0 | 94.0 | 95.0 | . | . | .
CSc1ccccc1NC(=O)CN(C)CC(=O)Nc1cc(C)ccc1C | 9.1 | -2.6 | -2.0 | 96.0 | 68.0*[inhibitor] | 99.0 | -13.0 | 99.0
CN(C)c1ccc(C=O)c(Oc2ccccc2)c1 | -1.6 | -6.4 | . | . | . | . | . | .
O=C(NCCN1CCN(Cc2ccccc2)CC1)Nc1cc(Cl)cc(Cl)c1 | 10.9 | -12.6 | 34.0 | 139.0* | 106.0 | 144.0 | 31.0 | 108.0
CCOC(=O)CSc1nc2nc(C)cc(C)n2n1 | -3.5 | -7.7 | 1.0 | 95.0 | 96.0 | . | . | .
Cc1nn(CC(=O)c2ccc(Br)s2)c(C)c1[N+](=O)[O-] | 4.2 | -55.7 | -11.0 | 50.0 | 46.0*[inhibitor] | 86.0 | -11.0 | 89.0
CCCOc1ccc(N2C(=O)CC(NNC(=O)c3ccc(COc4ccccc4)o3)C2=O)cc1 (stereo not drawn) | 4.9 | 5.0 | 3.0 | 99.0 | 142.0* | 98.0 | -4.0 | 97.0
SMILES | SKN-1 inh | NRP1-CendR mod | MEKK2mut PB1 HTS | MEKK2wt PB1 HTS | MEKK3 PB1 HTS | MEKK2wt confirm | MEKK2mut-MEK5 | MEKK3-MEK5 inh
COc1ccccc1CN1CC(C(=O)N2CCC(C(=O)c3ccccc3)CC2)CCC1=O (stereo not drawn) | 17.2 | 5.5 | 4.0 | 95.0 | 96.0 | . | . | .
CCOCC(=O)Nc1nc2ccc(OC)cc2s1 | 23.5 | 1.0 | -14.0 | 89.0 | 81.0*[inhibitor] | 97.0 | -3.0 | 96.0
CN(C)c1ncnc2c1ncn2[C@H]1CN(Cc2cccnc2)C[C@@H](CO)O1 | 6.1 | -12.1 | . | . | . | . | . | .
O=C(Nc1ccc(S(=O)(=O)N2CCCCC2)cc1)c1ccc(CN2CCOCC2)cc1 | 21.9 | -5.1 | 5.0 | 89.0 | 74.0*[inhibitor] | 104.0 | 2.0 | 107.0
CC1(C(=O)NCc2ccc(Cl)cc2)CCN1C(=O)Cc1ccc(Cl)cc1Cl (stereo not drawn) | 19.8 | 5.9 | . | . | . | . | . | .
COC(=O)CCCn1cc(CN2CC(N3CCCC3)CS2(=O)=O)nn1 (stereo not drawn) | 5.9 | 10.8 | . | . | . | . | . | .
C[C@H](CO)N1C[C@H](C)[C@@H](CN(C)C(=O)Nc2ccc3c(c2)OCO3)Oc2ccc(NS(=O)(=O)c3ccc(F)cc3)cc2C1=O | -4.4 | 7.9 | . | . | . | . | . | .
O=C(CN1C(=O)c2ccccc2C1=O)NCCc1c[nH]c2ccc(Cl)cc12 | 0.5 | -5.2 | -2.0 | 95.0 | 99.0 | . | . | .
O=C(O)c1cccc(NC(=S)N/N=C/c2ccccn2)c1 | 4.0 | 6.6 | 6.0 | 128.0 | 159.0* | 107.0 | 2.0 | 104.0
O=C(CC1CCCCC1)NCc1ccccn1 | 17.6 | 8.2 | 6.0 | 122.0 | 122.0* | 120.0 | 15.0 | 103.0
CN1C(=O)NC(c2ccc(O)cc2)C2=C1CN(c1ccc(O)cc1)C2=O (stereo not drawn) | -0.7 | -1.3 | 5.0 | 126.0 | 147.0* | 98.0 | -6.0 | 100.0
COc1ccccc1NC(=O)C(=O)N/N=C/c1ccc([N+](=O)[O-])s1 | 11.1 | 11.0 | -21.0 | 60.0*[inhibitor] | 63.0*[inhibitor] | 120.0 | 10.0 | 103.0
CCCc1nn(C)c(C(=O)Nc2ccc(CC)cc2)c1Cl | 2.3 | 4.5 | 2.0 | 106.0 | 106.0 | . | . | .
O=c1[nH]nc(Sc2ccccc2)c(=S)[nH]1 | 1.3 | 3.4 | . | . | . | . | . | .
CCC1(CC)NC(=O)N(CC(=O)OCC(=O)Nc2ccc(F)c(F)c2F)C1=O | -5.8 | 0.9 | 4.0 | 102.0 | 101.0 | . | . | .
CCC(=O)N(C)CCc1cc2c(c(OC)c1/C=N/NC(=O)c1ccccc1O)OCO2 | 12.6 | -8.4 | 1.0 | 108.0 | 119.0 | . | . | .
CCOC(=O)C1CCN(Cc2cccc(OC)c2)CC1 | -2.7 | -1.3 | -4.0 | 88.0 | 94.0 | . | . | .
Cc1ccc(OCC(O)CN2C(=O)NC(C)(C)C2=O)cc1 (stereo not drawn) | 5.8 | 5.8 | 8.0 | 90.0 | 73.0*[inhibitor] | 100.0 | -7.0 | 101.0

Assay outcomes from PubChem BioAssay.
